Hit rate of the full screen: of about 340,000 compounds, about 2,100 (0.62%) were called active.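 How the source made its calls: active means first-screen hits whose inhibition reached a set limit at any dose in the follow-up dose series; inconclusive means inhibition above the set first-screen limit but never retested; inactive means the rest.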 Not all results are given here. Potency and affinity values are given separately.
target: Rac GTPase-activating protein 1 (Homo sapiens) (UniProt Q9H0H5); assay: MgcRacGAP GTPase-activating activity inhibitors, confirmation, biochemical, ADP Hunter fluorescence, primary and confirmatory (AID 624330); conditions: MgcRacGAP-stimulated Rac1 GTP hydrolysis, at 30 µM, active compounds read high, GST-tagged Rac1 F28L mutant substrate;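 further: fluorescence reports GDP produced by GAP-driven GTP hydrolysis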
Sequence (Q9H0H5 whole entry, looked up): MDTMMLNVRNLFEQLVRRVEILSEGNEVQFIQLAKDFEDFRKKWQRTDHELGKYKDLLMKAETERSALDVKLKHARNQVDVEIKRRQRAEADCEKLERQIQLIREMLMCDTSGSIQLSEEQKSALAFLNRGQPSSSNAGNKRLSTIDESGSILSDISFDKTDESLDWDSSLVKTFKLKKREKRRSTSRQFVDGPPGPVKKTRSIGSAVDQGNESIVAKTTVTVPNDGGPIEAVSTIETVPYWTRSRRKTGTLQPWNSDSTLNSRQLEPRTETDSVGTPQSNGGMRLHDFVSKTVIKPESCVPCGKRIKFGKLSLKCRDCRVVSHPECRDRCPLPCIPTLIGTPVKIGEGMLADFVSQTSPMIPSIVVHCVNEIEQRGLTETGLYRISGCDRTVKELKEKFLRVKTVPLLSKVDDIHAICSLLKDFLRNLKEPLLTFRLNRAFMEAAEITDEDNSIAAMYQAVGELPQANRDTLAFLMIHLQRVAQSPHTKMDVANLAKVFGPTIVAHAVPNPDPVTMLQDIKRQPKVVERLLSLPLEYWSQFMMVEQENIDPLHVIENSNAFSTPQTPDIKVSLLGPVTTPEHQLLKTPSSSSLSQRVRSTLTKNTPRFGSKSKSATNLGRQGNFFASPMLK

Compound	inhibition
Cn1c(=O)[nH]c(=O)c2c1nc(N)n2Cc1ccccc1	5.45% (inactive)
CSc1nc2c(c(=O)[nH]c(=O)n2C)n1Cc1ccccc1	2.19% (inactive)
Cn1c(=O)c2c(nc(Br)n2CCCc2ccccc2)n(C)c1=O	8.11% (inactive)
CNc1nc2c(c(=O)n(C)c(=O)n2C)n1CCCc1ccccc1	10.2% (inactive)
CNc1nc2c(c(=O)[nH]c(=O)n2C)n1CCCc1ccccc1	16.1% (inactive)
CSc1nc2c(c(=O)[nH]c(=O)n2C)n1CCCc1ccccc1	5.17% (inactive)
COc1ccc(CCn2c(O)cc3nn(-c4nc5ccccc5s4)c(=O)c-3c2C)cc1	20.6% (inactive)
Cc1ccc(C)c(S(=O)(=O)NCC(=O)NCc2ccco2)c1	1.96% (inactive)
CC(C)Oc1ccc(C2NC(=O)c3ccccc3O2)cc1 (configuration not stated)	4.5% (inactive)
CC1CCCN(C(=O)C(=O)Nc2ccc3nc4n(c(=O)c3c2)CCCCC4)C1 (configuration not stated)	7.24% (inactive)
Cc1noc(NC(=O)c2cccc(Cl)c2Cl)c1C#N	6.81% (inactive)
N#Cc1cccc(NC(=O)CSc2sc3c(O)cc(=O)[nH]c3c2C#N)c1	18.4% (inactive)
NS(=O)(=O)c1ccc(NC(=O)CN2C(=O)CCC2=O)cc1	6.61% (inactive)
CC1CN(C(=O)N2c3ccccc3Sc3ccccc32)C(C)CC1=O (configuration not stated)	5.35% (inactive)
O=C(CSc1ccccc1)NCC(c1ccco1)N1CCCCC1 (configuration not stated)	3.84% (inactive)
CN1OC[C@@H]2CN[C@H](c3ccc(-c4cccc(F)c4)cc3)C[C@@H]21	15.6% (inactive)
Cc1nn2cc(-c3ccc(Cl)cc3)nc2s1	-6.27% (inactive)
Cc1nn2cc(-c3ccc(-c4ccccc4)cc3)nc2s1	11.1% (inactive)
CC(C)C(=O)N1CCN(c2ccc(NC(=O)c3ccc4c(c3)OCCO4)cc2)CC1	5.03% (inactive)
Cc1nn(-c2ccccc2)c(C)c1/C=N/O	12.2% (inactive)
Cc1nn(-c2ccccc2)c(Cl)c1/C=N/O	9.11% (inactive)
Cc1ccc2nc(C)c(C(=O)N/N=C/c3ccco3)cc2c1	3.04% (inactive)
CCN(C[C@H]1N[C@@](C)(C(=O)OC)[C@H]2C(=O)N(C)C(=O)[C@@H]12)C(=O)c1ccccc1	6.04% (inactive)
CC(=O)N(C1=C(N2CCOCC2)C(=O)c2ccccc2C1=O)c1ccc(C(=O)O)cc1	-12.8% (inactive)
CC(=O)N(C1=C(N)C(=O)c2ccccc2C1=O)c1ccccc1	9.97% (inactive)

Compound	inhibition
CSc1ccc(NC(=O)CSc2nc3[nH]c(=O)cc(O)c3s2)cc1	11.1% (inactive)
N[C@@H](Cc1ccc(O)c(O)c1)C(=O)O	6.56% (inactive)
COC(=O)[C@@H](N)Cc1ccc(O)c(O)c1	-7.99% (inactive)
COc1ccc(N2CC(C(=O)Nc3ccc(N4CCOCC4)cc3)CC2=O)cc1 (configuration not stated)	6.69% (inactive)
CCOc1cc(C(c2c(C)[nH][nH]c2=O)c2c(C)[nH][nH]c2=O)ccc1OCc1ccc([N+](=O)[O-])cc1	-0.47% (inactive)
Cc1ccccc1N(C(=O)c1csnn1)C(C(=O)NC1CCCCC1)c1ccncc1 (configuration not stated)	-1.41% (inactive)
Cc1nc2nc(-c3ccccc3)cc(=O)n2[nH]1	4.54% (inactive)
Cc1cc2nc(-c3ccccc3)cc(=O)n2[nH]1	14.4% (inactive)
CC(C)C(=O)Nc1nnc(NC(=S)Nc2ccccc2)s1	1% (inactive)
COc1ccccc1Nc1ncnc2nc[nH]c12	6.06% (inactive)
COc1cccc2[nH]c3c(Cl)ncnc3c12	5.53% (inactive)
CCOCCn1c(SC(C)C(C)=O)nc2c1c(=O)[nH]c(=O)n2C (configuration not stated)	5.63% (inactive)
CCOC(=O)c1c(C)oc2c(CN3CCN(C)CC3)c(Br)c(OC)c(O)c12	14.1% (inactive)
COc1ccccc1N=Nc1c(C)n[nH]c1C	7.74% (inactive)
COc1ccccc1N=Nc1c(C)noc1C	2.76% (inactive)
COCCN(C(=O)CSc1nc2ccc(Cl)cc2[nH]1)c1c(N)n(Cc2ccccc2)c(=O)[nH]c1=O	10.9% (inactive)
Cn1ncc(Cl)c1C(=O)N1CCN(c2cccc(Cl)c2)CC1	7.96% (inactive)
CCN(c1ccccc1)S(=O)(=O)c1ccc(Cl)c(NC(=O)CN2CCCCCC2)c1	29.2% (inactive)
CCN(c1ccccc1)S(=O)(=O)c1ccc(Cl)c(NC(=O)CN2CCN(C)CC2)c1	-0.66% (inactive)
CCCCSCCCNC(=O)c1ccc(CS(=O)(=O)c2ccccc2OC)o1	5.81% (inactive)
CC(C)Cn1c(-c2ccco2)n[nH]c1=S	26.8% (inactive)
CC(C)Cn1c(-c2ccc(F)cc2)n[nH]c1=S	14.4% (inactive)
CCOC(=O)C1=C(c2ccccc2)Nc2ncnn2C1c1ccc(O)cc1 (configuration not stated)	5.08% (inactive)
COc1ccc(N2C(=O)CSC2c2ccncc2)cc1 (configuration not stated)	8.8% (inactive)
COc1ccc(C2CC(c3ccncc3)=NN2c2ccc(S(N)(=O)=O)cc2)cc1 (configuration not stated)	9.08% (inactive)

Compound	inhibition
Cc1ccnc(NC(=O)c2cccc(NC(=O)c3ccccc3C)c2)c1	11.1% (inactive)
Clc1ccc(-c2ccc(C=Nc3ccc(N4CCOCC4)cc3)o2)cc1	25.6% (inactive)
Clc1ccc(-c2ccc(C=Nc3ccc(N4CCOCC4)cc3)o2)c(Cl)c1	9.07% (inactive)
Clc1cccc(-c2ccc(C=Nc3ccc(N4CCOCC4)cc3)o2)c1	23.7% (inactive)
O=C(CN1CCOCC1)N/N=C/c1ccc(-c2cccc(Cl)c2Cl)o1	7.09% (inactive)
Cc1c(C)c2cccnc2c2ncccc12	8.09% (inactive)
O=C1CCCc2oc3ccc(NS(=O)(=O)c4cccc5cccnc45)cc3c21	-1.33% (inactive)
COc1ccc(Br)cc1S(=O)(=O)n1nc(C)cc1C	-4.17% (inactive)
CCN(CC(=O)NCCCn1ccnc1)S(=O)(=O)c1ccc(C)cc1	-8.53% (inactive)
O=C(c1cccn2c(=O)c3cc(Cl)ccc3nc12)N1CCN(Cc2ccc3c(c2)OCO3)CC1	9.42% (inactive)
Cc1cc(C)c(C#N)c(Sc2ccc(N)cc2)n1	8.38% (inactive)
COc1ccccc1CN1CC(C(=O)NCc2cnn(C)c2)CCC1=O (configuration not stated)	5.74% (inactive)
COc1cccc(CNCc2cccc(OC)c2O)c1O	-13.3% (inactive)
COc1cc(CNCc2ccco2)cc(OC)c1O	6.83% (inactive)
CCOC(=O)c1ccccc1NC(=O)COC(=O)c1ccc(OCC(=O)N2CCOCC2)c(OCC)c1	4.78% (inactive)
Cc1ccc(N(CC(=O)N2CCc3ccccc32)S(=O)(=O)c2cccs2)cc1	1.58% (inactive)
COc1ccccc1OCC#CCSc1ncccn1	7.44% (inactive)
CCN1CCN(CC#CCOc2ccccc2OC)CC1	29.8% (inactive)
COc1ccccc1OCC#CCNC1CCCCC1C (configuration not stated)	22.6% (inactive)
COc1ccc(OCC#CCn2ccnc2)cc1	-14.9% (inactive)
CC1CC(C)CN(S(=O)(=O)c2ccc(C(=O)Nc3sccc3C(N)=O)cc2)C1 (configuration not stated)	3.38% (inactive)
O=C(Cn1c(=O)cnc2ccccc21)Nc1cc(Cl)ccc1N1CCOCC1	-4.21% (inactive)
CCN(CC(=O)Nc1ccc(OC)cc1)CC(=O)Nc1sc2c(c1C(=O)OC)CCCC2	3.58% (inactive)
CCCC(=O)NC1=C(Cl)C(=O)c2ccccc2C1=O	24.7% (inactive)
CCC(=O)Nc1c(C)cc(C)cc1Cl	12.3% (inactive)

Compound	inhibition
Cc1cccc(NC(=O)CN2CCN(C(=O)CN3C(=O)NC4(CCCCC4C)C3=O)CC2)c1C (configuration not stated)	7.46% (inactive)
CCN(CC)c1ccc(/C=N/NC(=S)NCc2ccccc2)c(O)c1	12.5% (inactive)
CCOC(=O)N/N=C/c1ccc(F)cc1F	3.61% (inactive)
CCN(CC)c1ccc(/C=N/NC(=O)c2ccoc2C)c(O)c1	2.9% (inactive)
CCN(CC)c1ccc(/C=N/Nc2nc(C)cc(=O)[nH]2)c(O)c1	22.4% (inactive)
CCN(CC)c1ccc(/C=N/NC(=O)Cc2cccs2)c(O)c1	-34.9% (inactive)
CCN(CC)c1ccc(/C=N/Nc2ccc(C)cc2)c(O)c1	11.6% (inactive)
CCN(CC)c1ccc(/C=N/Nc2ccccc2)c(O)c1	5.91% (inactive)
CCN(CC)c1ccc(/C=N/NC(=O)c2ccco2)c(O)c1	9.97% (inactive)
CCOc1ccc(N(CC(=O)Nc2cc(Cl)ccc2C)S(C)(=O)=O)cc1	-0.16% (inactive)
CCOc1ccc(CC(=NCCO)C2=C(O)CC(C)(C)CC2=O)cc1OCC	2.19% (inactive)
Cn1c(=O)oc2cc(S(=O)(=O)NCCN3CCc4ccccc4C3)ccc21	-3.64% (inactive)
CCN(CC)C(=O)CN1C(=O)C(=O)c2ccccc21	6.56% (inactive)
Nc1ccn(CCCN2CCN(Cc3cccc4ccccc34)CC2)c(=O)n1	19.7% (inactive)
Cc1ccccc1N1CCN(C(=O)NCc2cccc(Cl)c2)CC1	2.37% (inactive)
Cc1ccc(S(=O)(=O)N2CCC(C(=O)NC3CCCCC3C)CC2)cc1 (configuration not stated)	17.3% (inactive)
O=C(c1ccc(Cn2c(=O)[nH]c3ccccc3c2=O)cc1)N1CCN(c2ccccc2)CC1	-4.78% (inactive)
CCOC(=O)CCNCC1COc2ccccc2O1 (configuration not stated)	0.26% (inactive)
CC(NC(=O)CCC(=O)NC(C)C1COc2ccccc2O1)C1COc2ccccc2O1 (configuration not stated)	6.94% (inactive)
COc1ccc2nc(NC(=O)CN(C)S(=O)(=O)c3cccs3)sc2c1	2.51% (inactive)
Cc1c(C(=O)NC2CC(=O)N(c3ccc4c(c3)OCCO4)C2)cccc1[N+](=O)[O-] (configuration not stated)	10.5% (inactive)
O=S(=O)(Nc1ccc(-c2ccc(NS(=O)(=O)c3ccccc3)cc2)cc1)c1ccccc1	-20.9% (inactive)

Source: PubChem BioAssay AID624330 (Southern Research Specialized Biocontainment Screening …, 2012)
